ERK AVP block: blocks ERK signaling stimulated by vasopressin. HEK293-V1b, vasopressin-stimulated pERK AlphaScreen. Potency, µM (highest dose often 57.5 µM), for the others: top-dose activity, negative = inhibition, actives largely listed as inhibitors. 0.99% of 72,000 active; further: on the % scale 0 is the no-effect control and ±100 the full control effect; nearly all actives have a fitted effect of over 55% in size
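Phosphorylated ERK1/2 detected via AlphaScreen bead proximity in lysates of V1b-expressing HEK293 cells given 25 nM vasopressin for 5 min after 30 min compound exposure (37 °C). AC50 from Hill equation; basal DMSO 0%, vasopressin 100%.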
TSHR agonist: activates the human thyroid stimulating hormone receptor; P16473; HEK293-CNG-TSHR cells (CNG channel as cAMP sensor), membrane potential dye, cAMP; Potency, µM (highest dose often 57.1 µM), for the others: top-dose activation, hits mostly activators; 0.48% of 73,000 active; active means well fitted activation curve with a large enough effect in the main read-out, with a control signal flat, not every such curve was filed as active; inconclusive means small, poorly fitted or top-dose-only effect, or a change in a side signal; inactive means no such curve, though single readings can be large or run the other way; % of control where 0% means no effect;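 further: the control signal comes from parental cells without the receptor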
Target sequence (P16473 whole entry, looked up): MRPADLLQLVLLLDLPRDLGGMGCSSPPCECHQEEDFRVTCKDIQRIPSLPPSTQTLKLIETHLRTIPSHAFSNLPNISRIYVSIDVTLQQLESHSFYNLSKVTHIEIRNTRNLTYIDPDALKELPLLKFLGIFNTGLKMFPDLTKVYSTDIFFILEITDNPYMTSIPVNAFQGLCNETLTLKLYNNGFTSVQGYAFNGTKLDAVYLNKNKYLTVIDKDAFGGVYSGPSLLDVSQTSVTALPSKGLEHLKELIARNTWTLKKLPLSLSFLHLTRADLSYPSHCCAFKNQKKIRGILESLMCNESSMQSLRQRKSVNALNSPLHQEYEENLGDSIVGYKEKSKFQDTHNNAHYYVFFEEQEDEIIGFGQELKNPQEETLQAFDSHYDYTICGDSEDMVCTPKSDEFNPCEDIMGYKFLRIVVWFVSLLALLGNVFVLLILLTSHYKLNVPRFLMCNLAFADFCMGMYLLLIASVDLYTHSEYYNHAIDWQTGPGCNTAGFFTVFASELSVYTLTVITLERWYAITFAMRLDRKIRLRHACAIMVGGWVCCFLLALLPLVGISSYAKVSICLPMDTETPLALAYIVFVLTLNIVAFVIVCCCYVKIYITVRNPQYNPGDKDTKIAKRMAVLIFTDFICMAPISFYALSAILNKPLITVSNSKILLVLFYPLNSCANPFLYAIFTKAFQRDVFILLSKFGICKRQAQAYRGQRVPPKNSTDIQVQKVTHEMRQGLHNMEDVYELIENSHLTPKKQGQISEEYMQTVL
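HEK 293 cells stably expressing TSHR and a cAMP-gated CNG channel; parental CNG-only cells as counterscreen. Cells preloaded 60 min with membrane potential dye plus 100 uM RO 20-1724, then compound 30 min; fluorescence read at 590 nm.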
CRE-bla Fsk: alters forskolin-stimulated CRE reporter signaling in CHO cells; CHO CRE-bla reporter (cAMP response element driving beta-lactamase), forskolin EC10, beta-lactamase ratio; Potency, µM (highest dose often 38.2 µM), for the others: at the top dose activity change, negative = inhibition, hits mostly activators; 2.5% of 71,000 active; AID 662; active means well fitted activation curve with a large enough effect in the signal ratio, with a control signal flat, not every such curve was filed as active; inconclusive means small, poorly fitted or top-dose-only effect, or effect the other way, or a change in a side signal; the % refers to the signal ratio; further: % of control where 0% means no effect
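CRE-bla CHO reporter cells treated with compound titration plus EC10 NKH 477 (water-soluble forskolin), incubated 3 h at 37 °C; CCF4 loading 2 h at room temperature, 460/530 nm emission ratio read, AC50 values derived for positive or negative modulators.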
IkB signaling: IkB pathway inhibition in ABC-DLBCL cells; ABC-DLBCL IkBa-CBG/CBR dual luciferase ratio, 4 h; response scale: scaled: untreated 0%, proteasome inhibitor 100%; Potency, µM (doses to about 57.1 µM), without a hit: at the highest dose IkBa stabilization activation; 0.04% of 110,000 active; AID 445; active means well fitted curve in the direction sought with a large enough effect in the signal ratio, not every such curve was filed as active; inconclusive means small, poorly fitted or top-dose-only effect, or a change in a side signal; the % refers to the signal ratio;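 further: the direction sought is a rising ratio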
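In this assay, an IκBα–CBG68 fusion accumulates when IKK-driven degradation is blocked; native CBR normalizes for cell number. OCI-Ly3 cells were treated 4 h with compound and doxycycline, then green and red light read after Chroma-Glo addition.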
HEK293 cAMP cs: counter-screen for TSHR agonists: cAMP increase in parental HEK293; parental HEK293 CNG cAMP sensor, membrane potential fluorescence; Potency, µM (top dose mostly 57.1 µM), for inactives: at the highest dose activation, usual class: activators; 2.5% of 73,000 active; further: % of control where 0% means no effect; nearly all actives have a fitted effect of over 55% in size
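Counterscreen for endogenous-receptor signalling: CNG-channel HEK 293 cells report cAMP rise by membrane depolarization. After 60 min dye equilibration with 100 uM RO 20-1724, compounds incubated 30 min before bottom-read fluorescence at 590 nm.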
* hit, by the source's call; [ ] = dose if it differs, or a comment. The list is not random: actives were taken first. Their share in the collection is about 3.6%. Unless noted, the call rests on the fitted dose curve; in most records, active means well fitted curve in the direction sought with a large enough effect; inconclusive means small, poorly fitted or top-dose-only effect, or another doubt; inactive means no such curve, though single readings can be large; an effect the other way counts as inactive or inconclusive. Potency means the concentration at half of the fitted maximal effect.

Screening CCc1ccc2occ(CC(=O)Nc3c(C(=O)Nc4ccc(Cl)cc4)oc4ccccc34)c2c1 returned IkB signaling -1%.
Cc1cc(F)ccc1NC(=O)CCS(=O)(=O)c1ccc2c(c1)NC(=O)CO2 was read as IkB signaling 0%.
For CCOC(=O)CSc1nc2ccc(NC(=O)COc3ccccc3)cc2s1 the results were IkB signaling 11%.
Screening O=C(CCCN1CCC(O)(c2cccc(C(F)(F)F)c2)CC1)c1ccc(F)cc1 returned ERK AVP block 17%, TSHR agonist -38%, CRE-bla Fsk -6%, IkB signaling 8% and HEK293 cAMP cs 7%.
Screening O=C(CSc1nc2ccccc2c(=O)n1C1CC1)NCc1ccccc1 returned ERK AVP block 29%, TSHR agonist 2%, CRE-bla Fsk inconclusive, IkB signaling 0% and HEK293 cAMP cs 26%.
Screening CC1Oc2ccccc2N(CC(=O)c2ccccc2)C1=O (stereo unspecified) returned ERK AVP block -18%, TSHR agonist 20%, CRE-bla Fsk 2%, IkB signaling -1% and HEK293 cAMP cs 27%.
`Nc1nonc1-c1nc2ccccc2n1Cc1ccccc1` gave ERK AVP block 32%, TSHR agonist inconclusive, CRE-bla Fsk inconclusive, IkB signaling 6% and HEK293 cAMP cs 25µM*.
For COc1ccc2c(c1)c1ncn(Cc3ccco3)c(=O)c1n2C the results were ERK AVP block -20%, TSHR agonist inconclusive, CRE-bla Fsk 1µM*, IkB signaling 3% and HEK293 cAMP cs inconclusive.
CCOC(=O)C(C)Sc1nnc(-c2ccccc2O)n1-c1ccc(C)cc1 (stereo unspecified) was read as ERK AVP block 34%, TSHR agonist inconclusive, CRE-bla Fsk -1%, IkB signaling 0% and HEK293 cAMP cs 20µM*.
Screening Cc1cccc(Cn2c(N(C)Cc3ccccc3)nc3c2c(=O)[nH]c(=O)n3C)c1 returned TSHR agonist 10%, CRE-bla Fsk 13µM*, IkB signaling 5% and HEK293 cAMP cs 8%.
`COc1ccccc1N1CCN(C(=O)CCn2nc(C)c(S(=O)(=O)N3CCCC3)c2C)CC1` gave IkB signaling 2%.
For Cn1cccc1C(=O)N1CCC2(CC1)CN(Cc1cc(C(F)(F)F)cc(C(F)(F)F)c1)C2 the results were ERK AVP block -20%, TSHR agonist inconclusive, CRE-bla Fsk -15%, IkB signaling 0%[11.4 µM] and HEK293 cAMP cs 16µM*.
For Clc1ccc([C@@H](c2ccccc2Cl)C(Cl)Cl)cc1 the results were TSHR agonist 20µM*, CRE-bla Fsk 16%, IkB signaling 18% and HEK293 cAMP cs 12%.
CCOC(=O)C1CCCN(Cc2ccc(OC)cc2OC)C1 (stereo unspecified) was read as ERK AVP block 47%, TSHR agonist inconclusive, CRE-bla Fsk 0%, IkB signaling 2% and HEK293 cAMP cs 32µM*.
`O=C(O)CCSc1nc2ccccc2s1` gave ERK AVP block -10%, CRE-bla Fsk -4%, IkB signaling 3% and HEK293 cAMP cs 22%.
For CN(C)c1ncc2nc(-c3ccccc3)c(=O)n(CCC#N)c2n1 the results were ERK AVP block -28%, TSHR agonist 3%, CRE-bla Fsk 2.5µM*, IkB signaling -2%[11.4 µM] and HEK293 cAMP cs 12%.
For O=C(Nc1cccc(-c2nc3cc(Cl)ccc3o2)c1)C1CCCO1 (stereo unspecified) the results were ERK AVP block 20µM*, TSHR agonist 3%, CRE-bla Fsk inconclusive, IkB signaling inconclusive and HEK293 cAMP cs 11%.
`COc1ccccc1-c1ccc2ncnc(N(C)Cc3ccco3)c2c1` gave ERK AVP block -13%, TSHR agonist inconclusive, CRE-bla Fsk inconclusive, IkB signaling 11%[11.4 µM] and HEK293 cAMP cs 3.2µM*.
`Cc1ccc(-c2nc(C(=O)NC3CCCCCC3)no2)cc1` gave ERK AVP block -11%, TSHR agonist inconclusive, CRE-bla Fsk 9%, IkB signaling inconclusive and HEK293 cAMP cs 20µM*.
N#Cc1ccc(CN2CCCC3(CCNCC3)C2)cc1 was read as ERK AVP block 7%, TSHR agonist inconclusive, CRE-bla Fsk 7%, IkB signaling 2%[11.4 µM] and HEK293 cAMP cs inconclusive.
For COC(=O)c1cccc(NC(=O)CSc2nnc(COc3ccccc3)n2C)c1 the results were ERK AVP block -19%, TSHR agonist 3%, CRE-bla Fsk -4%, IkB signaling 1% and HEK293 cAMP cs 12%.
Screening Cc1ccc(CCNC(=O)CS(=O)Cc2nc(-c3cccc(C)c3)oc2C)cc1 (stereo unspecified) returned ERK AVP block inconclusive, TSHR agonist inconclusive, CRE-bla Fsk -6%, IkB signaling 0% and HEK293 cAMP cs inconclusive.
For Cc1noc(C)c1CSc1nnc(-c2ccccc2F)n1CCc1ccccc1 the results were ERK AVP block 9%, TSHR agonist inconclusive, CRE-bla Fsk inconclusive, IkB signaling 1% and HEK293 cAMP cs 10µM*.
`NC(=O)c1cc(-c2ccccc2)nc(N2CCCCCC2)n1` gave ERK AVP block 8%, CRE-bla Fsk inconclusive, IkB signaling 2% and HEK293 cAMP cs 16%.
`COc1ccccc1C(=O)Nc1cccc(N(C)S(C)(=O)=O)c1` gave ERK AVP block inconclusive, TSHR agonist -3%, CRE-bla Fsk 10%, IkB signaling -2% and HEK293 cAMP cs 3%.
Screening COc1ccc(-c2nn(C)c(=O)c3ccccc23)cc1CNC(=O)c1ccco1 returned ERK AVP block inconclusive, TSHR agonist 14%, CRE-bla Fsk inconclusive, IkB signaling 4% and HEK293 cAMP cs -2%.
`O=C(/C=C\c1ccccc1)c1ccccc1O` gave ERK AVP block -20%[11.5 µM], TSHR agonist -5%[11.4 µM] and HEK293 cAMP cs 3%[11.4 µM].
COc1ccc(-c2nn3c(-c4ccco4)nnc3s2)cc1OC was read as ERK AVP block 25µM*, TSHR agonist 3%, CRE-bla Fsk 6.3µM*, IkB signaling -7% and HEK293 cAMP cs -4%.
O=C(CC1(O)C(=O)N(Cc2ccccc2Cl)c2ccccc21)c1ccco1 (stereo unspecified) was read as ERK AVP block -23%, TSHR agonist 0%, CRE-bla Fsk -19%, IkB signaling 3% and HEK293 cAMP cs 6%.
`COc1ccc(CNc2ccnc(-c3ccccc3C(F)(F)F)n2)c(OC)c1` gave ERK AVP block -9%, TSHR agonist inconclusive, CRE-bla Fsk 4%, IkB signaling 3%[11.4 µM] and HEK293 cAMP cs 7.9µM*.
Screening COC(=O)[C@@]1(Cc2ccc(OC)cc2)[C@H]2c3cc(C(=O)N4CCCC4)n(Cc4ccsc4Br)c3C[C@H]2CN1C(=O)c1ccccc1 returned ERK AVP block -11%, TSHR agonist inconclusive, CRE-bla Fsk -11% and HEK293 cAMP cs 2.5µM*.
